Compound activity (PubChem)
A selection: hits, their analogues and other compounds. The true share with any hit is near 3%.
DRD3 antagonist: blocks the human D3 dopamine receptor | P35462 | 360,000 tested, 2.5% active | max response, negative = inhibition, % | D3R cells, DiscoveRx beta-arrestin luminescence, antagonist mode; stronger effect = lower value; in the data active means max response below about -50%; inconclusive means no clear call, values can overlap the other calls; further: on the % scale 0 is the no-effect control and ±100 the full control effect
Target sequence (P35462 whole entry, looked up): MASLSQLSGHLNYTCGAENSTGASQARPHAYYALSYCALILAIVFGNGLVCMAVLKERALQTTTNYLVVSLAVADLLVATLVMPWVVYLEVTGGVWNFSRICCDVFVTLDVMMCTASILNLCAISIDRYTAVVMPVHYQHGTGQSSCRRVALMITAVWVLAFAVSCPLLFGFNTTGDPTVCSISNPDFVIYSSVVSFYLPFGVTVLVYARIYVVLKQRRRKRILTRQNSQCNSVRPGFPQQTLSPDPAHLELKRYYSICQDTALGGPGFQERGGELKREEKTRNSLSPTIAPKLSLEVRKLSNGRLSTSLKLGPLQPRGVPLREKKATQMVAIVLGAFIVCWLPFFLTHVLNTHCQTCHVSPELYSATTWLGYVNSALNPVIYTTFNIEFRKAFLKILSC
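Cells expressing the human receptor were seeded at 1500 cells/well, incubated overnight at 37 degrees C in 5% CO2, then exposed to library compounds with dopamine controls for 90 minutes at 37 degrees C before luminescent detection.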
D3 ag: activates the human D3 dopamine receptor; D3R DiscoveRx beta-arrestin cells, luminescence, 90 min; max activation, %; P35462; 410,000 tested, 0.58% active; in the data active means max activation above about 30%; further: 0% is about no effect
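Agonist mode: compounds and dopamine controls were applied to plated cells for 90 min at 37 degrees C after an overnight attachment at 1500 cells/well. Luminescent read-out followed 30 - 60 minutes at room temperature with DiscoveRx detection reagent.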
Nrf2 ARE act: Nrf2 pathway activation. AREc32 ARE-luciferase reporter (MCF7-derived line), luminescence, 24 h. Potency, µM (titrated, usually from 46.1 µM), inactives show at the top dose activation, most hits filed as activators. 410,000 tested, 0.31% active; further: potency means the concentration at half of the fitted maximal effect; % of control where 0% means no effect; nearly all actives have a fitted effect of over 65% in size
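For detection, Steady-Glo was added and plates sat 30 min at RT; before that, AREc32_Fluc cells grown overnight in OPTI-MEM/5% FBS had been treated with 23 nL compound for 24 hr at 37 deg C.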
Glioma ERSR ind: inducers of ER stress response in human glioma cells | U87-MG GRP78 promoter luciferase reporter, 16 h | Potency, µM, for inactives: at the top dose activation, usual class: activators | 420,000 tested, 0.02% active | AID 602332; further: potency means the concentration at half of the fitted maximal effect; series mostly up to about 76 µM; % of control where 0% means no effect; nearly all actives have a fitted effect of over 35% in size
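ERSR induction read as luciferase luminescence (Bright-Glo, 10 min at room temperature) in stably transfected human U87-MG glioma cells exposed to compounds for 16 h, using GRP78 as sensor.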
Active calls of the source: *; ? = inconclusive; . = no result shown. Unless noted, the call rests on the fitted dose curve; in most records, active means well fitted curve in the direction sought with a large enough effect; inconclusive means small, poorly fitted or top-dose-only effect, or another doubt; inactive means no such curve, though single readings can be large; an effect the other way counts as inactive or inconclusive.

SMILES	DRD3 antagonist	D3 ag	Nrf2 ARE act	Glioma ERSR ind
C/C(=N\Nc1nccnc1Cl)c1ccc(Br)cc1	0	1	11µM*	2%
O=C(NCc1ccccc1)C1Cc2c(-c3cccc(F)c3)ccnc2O1 (configuration not stated)	-50*	-8	0%	-1%
Cc1ccccc1OCC(O)CN1CCCCC1 (configuration not stated)	4	-8	0%	-5%
COc1ncnc2c1ncn2CCCN1CCN(c2ncccn2)CC1	-10	20	0%	-3%
O=C(CCS(=O)(=O)c1cc2c3c(c1)CCN3C(=O)CC2)Nc1cccc(Br)c1	.	-3	-1%	-1%
COc1ccc(NC(=S)N(CCCN2CCC(C)CC2)Cc2cccs2)cc1	-58*	-7	0%	-2%
O=C(O)c1ccc(-c2c3nc(c(-c4ccc(C(=O)O)cc4)c4ccc([n-]4)c(-c4ccc(C(=O)O)cc4)c4nc(c(-c5ccc(C(=O)O)cc5)c5ccc2[n-]5)C=C4)C=C3)cc1.[Mn+3]	.	.	.	-3%
Oc1ccc(Br)cc1C=Nc1ccc2c3c(cccc13)CC2	-54*	-6	3%	-4%
COc1cc2nc(CCc3nc4cc(OC)c(OC)cc4[nH]3)[nH]c2cc1OC	.	.	.	1%
CC1=C(/C=C/C(C)=C/C=C/C(C)=C/C=C/C=C(C)/C=C/C=C(C)/C=C/C2=C(C)C[C@@H](O)CC2(C)C)C(C)(C)C[C@H](O)C1	.	6	.	.
Cc1c(C)c2c(c(C)c1OC(=O)CCC(=O)OCCO)CC[C@@](C)(CCC[C@H](C)CCC[C@H](C)CCCC(C)C)O2	.	-18	.	.
O=C(CCCN1CCC(O)(c2cccc(C(F)(F)F)c2)CC1)c1ccc(F)cc1	-61*	0	7%	-2%
CCN(CC)c1ccc(NC(=O)c2ccco2)c(C)c1	-18	-23	0%	7%
Cc1ccc(S(=O)(=O)N2CCCCC2C(=O)N2CCN(Cc3ccccc3)CC2)cc1 (configuration not stated)	-52*	-45	-1%	-2%
Cc1ccc(-c2c[n+](CC(=O)Nc3ccccc3C)c3n2CCC3)cc1	-63*	-34	-1%	-2%
CSC1=C(C#N)C(=O)NC(c2ccccc2O)S1 (configuration not stated)	-7	-5	0%	-5%
C[C@@H]1CC[C@@]2(OC1)O[C@H]1C[C@H]3[C@@H]4CC[C@H]5C[C@@H](O)CC[C@]5(C)[C@H]4CC(=O)[C@]3(C)[C@H]1[C@@H]2C	.	-6	.	.
NS(=O)(=O)c1ccc(N2CCN(S(=O)(=O)Cc3ccccc3)CC2)nc1	-7	-2	-1%	-4%
c1ccc(COc2ncnc3c2ncn3CCCNCC(c2ccccc2)c2ccccc2)cc1	-86*	-13	-7%	-12%
COc1ccc(-c2ccc(OC)c(C3C4C=CCC(C)C4C(=O)N3Cc3ccccc3)c2)cc1OC (configuration not stated)	.	.	.	-3%
Cc1cc(C(C)(C)C)c(O)c(C(C)(C)C)c1	26	-15	-1%	-2%
OC(COc1ccc2c(c1)CCC2)CN1CCN(c2ccccc2F)CC1 (configuration not stated)	?	32*	-1%	-3%
Cc1ccc(C(=O)C(C)OC(=O)c2cc3cc([N+](=O)[O-])ccc3oc2=O)cc1 (configuration not stated)	-99*	-7	17%	-1%
COc1ccc(-c2nnc3c4ccccc4c(C)nn23)cc1	?	0	4.5µM*	6%
CCOC(=O)Nc1cc(C)ccc1OC	5	4	-1%	-3%
SMILES	DRD3 antagonist	D3 ag	Nrf2 ARE act	Glioma ERSR ind
COc1ccc(NS(=O)(=O)c2cc(NC(=O)c3ccccn3)ccc2OC)cc1Br	-51*	-2	0%	-3%
O=C(Nc1ccccc1)OCCN1CCN(Cc2ccccc2)CCC1=O	26	-2	-1%	-3%
CNC(=O)/C(C#N)=C/c1cn(CC(=O)NCc2ccco2)c2ccccc12	-3	-6	17%	4%
COc1cc([N+](=O)[O-])cc(/C=N/NC(=O)c2cc(C)nc3ccccc23)c1O	-56*	-19	-2%	-5%
CC(=O)Nc1ccccc1OCCCN1CCC(C(O)(c2ccccc2)c2ccccc2)CC1	-70*	-14	9%	.
O=C(NNC(=O)c1ccc(-c2ccccc2)cc1)c1ccccc1	7	-1	3%	1%
CN1CCN(C(c2ccc(Cl)cc2)c2cc(Cl)c3cccnc3c2O)CC1 (configuration not stated)	-99*	-22	12%	-7%
COc1cc([N+](=O)[O-])cc(/C=N/NC(=O)Cn2nc(C)cc2C)c1O	-60*	-25	-1%	-8%
CC(C)c1ccc(-c2nnn(Cc3nc4ccccc4s3)n2)cc1	-72*	-4	0%	4%
COc1ccc(C(=O)/C(Br)=C\C(=O)O)cc1	.	18	.	.
